Experimental data published in PubChem BioAssay (Tox21).
Records with an inconclusive call do not appear. Where a call stands in place of a potency, no number is given. Calls of active or inactive are those of the source. Calls follow the shape of the dose curve; as a rule, active = well fitted activation curve with a large enough effect in the repeat runs; inconclusive = weak or mixed curves; inactive = no such curve, though single readings can be large or run the other way. Non-standard residues stand in square brackets, D forms with d. Residues, ends and D or L forms follow the SMILES beside them. pGlu = O=C1CC[C@@H](C(=O)O)N1; Thz = O=C(O)[C@@H]1CSCN1

molecular target: Nuclear receptor subfamily 1 group I member 2 (Homo sapiens) (UniProt O75469); assay: CYP3A4 induction through human pregnane X receptor (PXR) by small molecules, qHTS assay (AID 1346984); details: DPX-2 HepG2 PXR, CYP3A4-luciferin luminescence, 24 h; series mostly up to 46.1 µM; also: nearly all actives have a fitted effect of over 40% in size
From the text: National Center for Advancing Translational Sciences [NCATS]
NIH Chemical Genomics Center [NCGC]
U.S. Environmental Protection Agency [EPA]
National Institutes of Environmental Health Sciences [NIEHS]
National Toxicology Program [NTP]
The Pregnane X receptor (PXR), a ligand activated nuclear receptor plays a critical role in the regulation of genes involved in drug metabolism and transporters. Activation of PXR is responsible for unwanted adverse drug reactions. PXR binds xenobiotics and when compounds interact with PXR enhances the expression of CYP3A genes. Identifying the compounds with the potential for PXR activation and CYP3A4 induction can be of importance in improving the efficacy of drugs with less toxicity and avoiding drug-drug interactions.
DPX-2 (Puracyp, Inc.) cell lines, used for screening against human PXR activation has HepG2 cells co-transfected with a PXR response element and a luciferase construct containing CYP3A4 promoter. Increase in luciferase activity can be used to identify the compounds that cause the induction of CYP3A4.
DPX-2 cells were dispensed at 2,000 cells per well in 5uL of assay medium into white, solid-bottom 1536-well plates using a Multidrop Combi dispenser (Thermo Scientific). The assay plates were incubated at 37C for 5hr before transferring 23nL of test compounds dissolved in DMSO and positive control via Pintool station (Wako). The assay plates were incubated at 37C for 24hr. After 24hr compound treatment, 1uL of 3uM (final concentration) P450 substrate (P450-Glo CYP3A4 screening system with Luciferin-IPA, Promega) was added by a Flying Reagent Dispenser (FRD, Aurora Discovery). The assay plates were incubated for 3hr at 37C. Then 5ul One-Glo assay reagent (Promega) was added to each plate by an FRD and following 30 min incubation at room temperature, luciferase activity was quantified on a ViewLux plate reader (Perkin Elmer).

Structure (SMILES) | Potency
CC1(C)S[C@@H]2[C@H](NC(=O)C3(N)CCCCC3)C(=O)N2[C@H]1C(=O)O | inactive
CCN(CC)CCOc1ccccc1OC | inactive
O=C(NNCS(=O)(=O)O)c1ccncc1 | inactive
CC(C)[C@@H](N)C(=O)O | inactive
CN1c2c(nc(N)[nH]c2=O)NCC1CNc1ccc(C(=O)NC(CCC(=O)O)C(=O)O)cc1 (stereo not given) | inactive
CC(=O)O[C@]1(C(C)=O)CC[C@H]2[C@@H]3CCC4=CC(=O)CC[C@]4(C)[C@@]3(F)[C@@H](O)C[C@@]21C | inactive
O=C(O)CO.[NH2-].[NH2-].[Pt+2] | inactive
CCCCCCCCCCCCCCCCCC(=O)OC[C@@H](O)[C@H]1OC[C@H](O)[C@H]1O | inactive
CCCc1nc(C(C)(C)O)c(C(=O)OCc2oc(=O)oc2C)n1Cc1ccc(-c2ccccc2-c2nn[nH]n2)cc1 | inactive
C=Cc1c(C)c2cc3nc(cc4[nH]c(cc5nc(cc1[nH]2)C(C)=C5CCC(=O)OC)c(CCC(=O)O)c4C)[C@@]1(C)C3=CC=C(C(=O)OC)[C@H]1C(=O)OC | inactive
C=CC1=C(C)C2=CC3=NC(=C(CC(=O)[O-])C4=NC(=C(C)C4=C([O-])[O-])C=c4[n-]c(c(C)c4CC)=CC1=N2)C(CCC(=O)[O-])C3C.[Cu+2].[Na+].[Na+].[Na+] (stereo not given) | inactive
CC(C)[C@@H]1CC[C@@H](C)C[C@H]1OC(=O)c1ccccc1O | inactive
O=C1CC[C@@H](C(=O)N2CSC[C@H]2C(=O)O)N1 ([pGlu]-[Thz]-OH) | inactive
O=C(O)CN(CC(=O)O)CC1=CC2C(=CC1=O)Oc1cc(O)c(CN(CC(=O)O)CC(=O)O)cc1C21OC(=O)c2ccccc21 (stereo not given) | inactive
CC(=O)N[C@@H]([C@@H](O)[C@H](O)[C@H](O)CO)[C@@H](O)CC(=O)C(=O)O | inactive
Cc1ncc(COP(=O)(O)O)c(CN)c1O | inactive
OCCN1CCN(CC/C=C2/c3ccccc3Sc3ccc(Cl)cc32)CC1 | inactive
C[C@]12C=CC(=O)N[C@@H]1CC[C@@H]1[C@@H]2CC[C@]2(C)[C@@H](C(=O)Nc3cc(C(F)(F)F)ccc3C(F)(F)F)CC[C@@H]12 | inactive
CCCCCCCCCCCC(=O)N(CCO)CCO | inactive
CC1(C)S[C@@H]2[C@H](NC(=O)C(C(=O)O)c3ccsc3)C(=O)N2[C@H]1C(=O)O (stereo not given in full) | inactive

Structure (SMILES) | Potency
COc1ccc2cc([C@H](C)CO)ccc2c1 | inactive
Nc1ccc(S(=O)(=O)Nc2ncccn2)cc1 | inactive
CO[C@H]1C[C@@H]2CC[C@@H](C)[C@@](O)(O2)C(=O)C(=O)N2CCCC[C@H]2C(=O)O[C@H]([C@H](C)C[C@@H]2CC[C@@H](OC(=O)C(C)(CO)CO)[C@H](OC)C2)CC(=O)[C@H](C)/C=C(\C)[C@@H](O)[C@@H](OC)C(=O)[C@H](C)C[C@H](C)/C=C/C=C/C=C/1C | inactive
CCCCCCCCCCCCCCCCCC(=O)OCC(C)O (stereo not given) | inactive
O=C(O)CC/C=C\CC[C@@H]1[C@@H](N2CCCCC2)[C@@H](O)C[C@@H]1OCc1ccc(-c2ccccc2)cc1 | inactive
Cc1cc(-c2ccc(N=Nc3c(S(=O)(=O)O)cc4cc(S(=O)(=O)O)cc(N)c4c3O)c(C)c2)ccc1N=Nc1c(S(=O)(=O)O)cc2cc(S(=O)(=O)O)cc(N)c2c1O | inactive
O=C(O)c1cc(N=Nc2ccc(O)c(C(=O)O)c2)ccc1O | inactive
OC[C@H]1O[C@@H](O[C@H]2[C@H](O)[C@@H](O)[C@H](O)O[C@@H]2CO)[C@H](O)[C@@H](O)[C@@H]1O | inactive
CC(=O)N[C@@H](C=O)[C@@H](O)[C@H](O)[C@H](O)CO | inactive
O=C(NNCNNC(=O)c1ccncc1)c1ccncc1 | inactive
O=[n+]1ccn([O-])c2ccccc21 | inactive
CCCc1ccc(C(=O)O)cc1 | inactive
CC(C)=CCC/C(C)=C/C=C/C(C)=C/C=C/C(C)=C/C=C/C=C(C)/C=C/C=C(C)/C=C/C=C(\C)CCC=C(C)C | inactive
CO/N=C(\C(=O)N[C@@H]1C(=O)N2C(C(=O)O)=C(CSC(=O)c3ccco3)CS[C@H]12)c1csc(N)n1 | inactive
CC(C)[C@@H](C)/C=C/[C@@H](C)[C@H]1CC[C@H]2/C(=C/C=C3\C[C@@H](O)CC[C@@H]3C)CCC[C@]12C | inactive
CCOC(=O)O[C@]1(C(=O)COC(=O)CC)CC[C@H]2[C@@H]3CCC4=CC(=O)C=C[C@]4(C)[C@H]3[C@@H](O)C[C@@]21C | inactive
O=C(CCCCCCCCCCCCC1CCCC1)Nc1ccc(S(=O)(=O)c2ccc(NC(=O)CCCCCCCCCCCCC3CCCC3)cc2)cc1 | inactive
CCOc1cc(-c2nccc3cc(OC)c(OC)cc23)cc(OCC)c1OCC | inactive
Nc1nc2[nH]cc(CCc3ccc(C(=O)N[C@@H](CCC(=O)O)C(=O)O)cc3)c2c(=O)[nH]1 | inactive
CCOC(=O)[C@H](CS)NCCN[C@@H](CS)C(=O)OCC | inactive
